This is an account of results in PubChem BioAssay AID624417 (National Center for Advancing Translational Sciences (NCATS), 2012).

Structures are written as SMILES. About 6,400 (1.6%) of roughly 410,000 compounds were called active. Roughly 20% stayed inconclusive and do not appear here. This is one part of a sample in which actives are shown more often than they occur. Unmarked numbers belong to inactive results. Calls come from the whole dose curve; as a rule, active = well fitted inhibition curve with a large enough effect; inconclusive = small, poorly fitted or top-dose-only effect; inactive = no such curve, though single readings can be large or run the other way.
% is set by controls: 0 for no effect and ±100 for the full control effect; potency is the fitted concentration of half-maximal effect.

Sequence of Glucagon-like peptide 1 receptor (Homo sapiens) (P43220 whole entry, looked up): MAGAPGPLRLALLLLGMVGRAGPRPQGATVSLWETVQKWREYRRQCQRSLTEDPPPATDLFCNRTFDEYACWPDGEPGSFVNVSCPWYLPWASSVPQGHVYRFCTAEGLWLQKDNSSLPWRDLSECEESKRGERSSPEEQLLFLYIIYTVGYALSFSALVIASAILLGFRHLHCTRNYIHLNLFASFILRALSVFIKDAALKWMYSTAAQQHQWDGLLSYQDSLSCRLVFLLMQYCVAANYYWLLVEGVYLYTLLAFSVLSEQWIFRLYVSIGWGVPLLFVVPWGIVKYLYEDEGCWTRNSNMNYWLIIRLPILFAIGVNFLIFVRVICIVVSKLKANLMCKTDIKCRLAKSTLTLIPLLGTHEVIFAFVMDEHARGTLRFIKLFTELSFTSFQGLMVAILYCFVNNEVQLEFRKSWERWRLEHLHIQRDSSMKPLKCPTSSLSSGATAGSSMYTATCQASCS

The experiment has as its target Glucagon-like peptide 1 receptor (Homo sapiens) (UniProt P43220). Kind of experiment: qHTS of GLP-1 Receptor Inverse Agonists (Inhibition Mode). Note: nearly all actives have a fitted effect of over 55% in size. To be noted: HEK293 GLP-1R CRE-luciferase, luminescence, 24 h; series mostly up to 38.3 µM; activity change, negative = inhibition: at the top concentration. An excerpt: The overall goal of this project was to develop a novel assay for discovering small molecule ligands for class B1 G protein-coupled receptors (GPCRs). Very few agonists (or inverse agonists in inhibition mode) with generally weak activity for this entire group of physiologically important receptors are known to date. To establish proof-of-principle that this critical bottleneck can be overcome with a suitable screening approach, our studies focused on the class B1 receptor for glucagon-like peptide-1 (GLP-1R), a potential therapeutic target for diabetes and neurodegenerative disease. The assay was developed using a cell-based functional readout. Toward this goal, stably transfected HEK293 cell clones were established that co-express (i) a cAMP-responsive luciferase reporter gene, and (ii) constitutively active GLP-1R that upon ligand interaction inhibit (inverse agonists) the luciferase activity. In addition, two control cell lines were developed: (i) one that express only the cAMP-responsive reporter gene to enable initial exclusion of GLP-1R independent effects of candidate probes; and (ii) one with the reported gene cloned with another constitutively active orphan receptor GPR119 to enable exclusion of GLP-1R independent inhibitor effects of candidate inverse agonists. To that end, this assay was optimized for 1536-well format and screened against the MLSMR. […] NIH Molecular Libraries Probe Production Network [MLPCN] NIH Chemical Genomics Center [NCGC] Grant: NS064851 PI Name: Martin Beinborn, Tufts Medical Center
Six ul of cell suspension (200 cells/uL in DMEM + 10% Nu serum + 1% pen-strep) is dispensed in a white solid 1536-well plate. The plates are incubated for 12 hours at 37 deg C at 5% CO2 followed by addition of 23 nL compounds. After 24 hr incubation at 37 deg C and 5% CO2, 3 uL of luciferase assay detection reagent is added. A luminescence read is obtained on the PerkinElmer Viewlux after 12 min incubation at room temperature.
(Quantitative high-throughput screening tests each substance at several concentrations.)
Turning to `COc1cccc(-c2nc3ccc(N4CCN(C)CC4)cc3[nH]2)c1`, the Potency is 1.12 µM (active).

Turning to `CC(=O)NCC1=C(c2ccc3ccccc3c2)C[C@@H]2CC[C@H]1N2Cc1ccco1`, the “activity change, negative = inhibition” value was -25.4%. On the same count and under the same terms, to `CC=C(C)C(=O)OC1CCN2CC=C(COC(=O)C(O)(C(C)OC)C(C)(C)O)C12` (centres undefined) belongs 1.04%; to `O=C(NC1CCCCC1)N1Cc2cc(N3CCCCC3)ccc2-n2nncc2C1`, 4.72%. On to `COC(=O)C1=C(c2ccc(F)cc2OCc2ccccc2)C[C@@H]2CC[C@H]1N2C(=O)NCc1ccc(Cl)cc1`, for which the “activity change, negative = inhibition” value was 9.06%. The same measure, in the same setting: to `O=c1c2ccccc2nc(/C=C/c2ccc(F)cc2)n1-c1ccccc1O` belongs -19.7%; to `COc1ccc(C(=O)C2CCCN(Cc3ccc(C)s3)C2)cc1OC` (centres undefined), -22.3%.

`O=C1NC(=O)C(Cc2ccccc2)C(=O)N1`: the “activity change, negative = inhibition” value is 24.2%. On the same count and under the same terms, to `O=C1NCN(c2ccccc2)C12CCN(C(c1cccs1)c1nnnn1C1CCCCC1)CC2` (centres undefined) belongs -19.9%. `CCOC(=O)C1(Cc2ccc(Cl)cc2)CCN(C(C)CCn2cccn2)CC1` (centres undefined): the Potency is 7.94 µM [GLP-1R form is constitutively active] (active). For `COc1ccc(C2C=C(C)Oc3c2c(=O)oc2ccccc32)cc1OC` (centres undefined), the “activity change, negative = inhibition” value was 18.2%. Consider `Cc1ccc(S(=O)(=O)N(C)c2ccc(C(=O)NCC3(N(C)C)CCCCC3)cc2)cc1`, for which the Potency is 3.16 µM [GLP-1R form is constitutively active] (active). On to `CC(=O)c1ccc(-c2ccc(Cn3c(C)nc4cc(N)c(C)nc43)cc2)cc1`, for which the “activity change, negative = inhibition” value is 52.8% [at 38.3 µM, GLP-1R form is constitutively active]. Consider `O=c1c2ccccc2[nH]c(=S)n1-c1cccc(Cl)c1`, for which the “activity change, negative = inhibition” value is -3.22%. As to `CC1=C(C(=O)Nc2ccccc2)S(=O)(=O)CCO1`, the Potency was 10 µM (active). Regarding `COC(=O)C1=C(c2ccccc2OCc2ccccc2)C[C@@H]2CC[C@H]1N2C(=O)NCc1ccc(OC)cc1`, the “activity change, negative = inhibition” value is -8.58%. As for `C[C@H]1CN([C@@H](C)CO)C(=O)CCCn2nncc2CO[C@H]1CN(C)C(=O)Oc1ccccc1`, the “activity change, negative = inhibition” value is 1.58%. Turning to `COc1ccc2c(c1)NP(=S)(c1ccccc1)N2` (centres undefined), the “activity change, negative = inhibition” value was 40.2%. For the molecule `CC1CNCCN1c1ccc(Cl)cc1` (centres undefined), the “activity change, negative = inhibition” value is -15.4%. As for `O=P(OC1=CCCCC1)(c1ccccc1)c1ccccc1`, the “activity change, negative = inhibition” value was -26.9%.

Consider `CC1([N+](=O)[O-])COP(=O)(Nc2ccc(F)cc2)OC1` (centres undefined), for which the “activity change, negative = inhibition” value was 17.7%. On the same count and under the same terms, next, `Clc1ccc(Cl)c(Oc2ccc(Oc3nc(Cl)ccc3Cl)cc2)n1`: 42% [at 38.3 µM, GLP-1R form is constitutively active]. With `O=C(COC(=O)c1ccccc1)Nc1ccc(Cl)cc1C(=O)c1ccccc1`, the “activity change, negative = inhibition” value was 16.5%. On the same count and under the same terms, next, `COC(=O)C1=C(c2ccc(-c3ccccc3)c(F)c2)C[C@@H]2CC[C@H]1N2C(=O)NCc1ccc(F)cc1`: -3.76%. Same read-out and setting: to `CC1=C(C(=O)Nc2ccccc2)SCCO1` belongs 9.26%; to `COC(=O)C[C@H]1CC[C@H]2NC[C@@H](O)COC[C@@H]2O1`, 4.27%. As to `c1ccc(N2Cc3ccccc3-n3nncc3C2)nc1`, the Potency result was “inactive”. On to `CCOC(=O)CNC(=O)N1Cc2cc(N3CCCCC3)ccc2-n2nncc2C1`, for which the “activity change, negative = inhibition” value is 23.3%. In the case of `Cn1cc(/C=C/c2nc3ccccc3c(=O)n2-c2ccccc2)c2ccccc21`, the “activity change, negative = inhibition” value is -25.5%. For `O=C1C2CCN(CC2)C1(CO)CO`, the “activity change, negative = inhibition” value was 10.6%.

On to `CC(C)CN1Cc2cc(N3CCCCC3)ccc2-n2nncc2C1`, for which the “activity change, negative = inhibition” value is 4.71%. In the case of `COC(=O)C1=C(c2ccc(OCc3ccccc3)cc2)C[C@@H]2CC[C@H]1N2C(=O)NCc1cccc(F)c1`, the Potency was 4.47 µM (active). As for `Cc1ccc(CN2CCCC(C(=O)c3ccc4c(c3)OCO4)C2)cc1C` (centres undefined), the Potency is 11.2 µM (active).

As for `CC(=O)C1(O)CCC2C3CCC4=C(Cl)C(=O)CCC4(C)C3CCC21C` (centres undefined), the “activity change, negative = inhibition” value was -1.41%.

Consider `C[C@]12CCCCC1=CC(=O)C1C2CC[C@@]2(C)C1C[C@@H](F)[C@@H]2O` (some centres undefined), for which the “activity change, negative = inhibition” value was 8.19%. In the case of `CCCCOc1ccc(C(=O)N2CC(=O)Nc3ccc(Br)cc3C2c2ccc(F)cc2)cc1` (centres undefined), the Potency was 10 µM [GLP-1R form is constitutively active] (active). On to `COC1C(O)C(C)OC(OC2CCC3(C=O)C(CCC4C3CCC3(C)C(C5=CC(=O)OC5)CCC43O)C2)C1O` (centres undefined), for which the “activity change, negative = inhibition” value is -95.1%. As to `CC1CCCN1CCC(C(N)=O)(c1ccccc1)c1ccccc1` (centres undefined), the “activity change, negative = inhibition” value is 1.28%.

Regarding `COC(=O)C1=C(c2ccc(OCc3ccccc3)cc2)C[C@@H]2CC[C@H]1N2C(=O)NCc1ccc(Cl)cc1`, the “activity change, negative = inhibition” value is 7.75%. With `CC1CC=CCC12C(=O)NC(=S)NC2=O` (centres undefined), the “activity change, negative = inhibition” value is 2.41%. For `CC12CCC(O)CC1CCC1C2CCC2(C)C(C(=O)CC(O)C(F)(F)F)CCC12` (centres undefined), the “activity change, negative = inhibition” value is -25.5%. On to `CCn1cc(CN2CCCC(C(=O)c3cccc(C(F)(F)F)c3)C2)cn1` (centres undefined), for which the “activity change, negative = inhibition” value is -9.71%. With `COc1ccc(NC(=O)N2Cc3ccccc3-n3nncc3C2)cc1`, the “activity change, negative = inhibition” value was 17.6%. Turning to `O=c1c2ccccc2nc(/C=C/c2ccco2)n1-c1ccccc1O`, the Potency was 11.2 µM (active). As for `C[C@]12CCC3C(CC[C@H]4[C@H](O)[C@H](O)CC[C@]34C)C1CC[C@@H]2O` (some centres undefined), the “activity change, negative = inhibition” value is 31.4%. Consider `COc1cccc(C(=O)Nc2ccc(-c3cc(C(F)(F)F)nn3-c3ccccc3)cc2)c1`, for which the Potency was 7.94 µM [GLP-1R form is constitutively active] (active). Take `C[C@H]1CN([C@@H](C)CO)C(=O)CCCn2nncc2CO[C@H]1CN(C)C(=O)Oc1cccc2ccccc12`: the “activity change, negative = inhibition” value was 12.5%. On the same count and under the same terms, next, `O=C(CCN1CCCCC1)NCC(=O)Nc1ccc(Br)cc1C(=O)c1ccccc1`: 0%; `Cc1ccsc1C(=O)C1CCCN(Cc2ccc(O)cc2)C1` (centres undefined): -8.89%. For `COc1cc(C(=O)N2Cc3ccc(Br)cc3-n3nncc3C2)cc(OC)c1OC`, the “activity change, negative = inhibition” value was 29.4%. As to `CCN1C(=O)NC(=O)C2(CCCC2)C1=O`, the “activity change, negative = inhibition” value was 18.7%.

In the case of `O=C1NC(=O)C(CCOc2ccccc2)(CCc2ccccc2)C(=O)N1`, the “activity change, negative = inhibition” value was -13%. With `CCOC(=O)[C@]12Cc3ccccc3[C@H]1N(C1CCCCC1)C(=O)c1cc(OC)ccc12`, the Potency was 5.62 µM (active). On to `CSCCC(c1nnnn1C(C)(C)C)N1CCC(n2c(=O)[nH]c3ccccc32)CC1` (centres undefined), for which the “activity change, negative = inhibition” value was 8.28%. As for `COc1ccc(-c2nn(CCC#N)cc2C(=O)Nc2ccc(C(C)=O)cc2)cc1`, the “activity change, negative = inhibition” value was 26.7%. On to `O=C(CN1CCCCC1)Nc1ccc(Br)cc1C(=O)c1ccccc1Cl`, for which the Potency is 10 µM [GLP-1R form is constitutively active] (active). On to `COC1=CC=C2[C@H]3Cc4ccc(OC)c5c4[C@@]2(CCN3C)C1O5` (some centres undefined), for which the “activity change, negative = inhibition” value is 0.902%. As for `COc1cc(-n2c(=S)[nH]c3ccc(C)cc3c2=O)c(Cl)cc1Cl`, the Potency is 12.6 µM (active).

`COc1ccc(NC(=O)c2cn(CCC#N)nc2-c2ccc([N+](=O)[O-])cc2)cc1`: the “activity change, negative = inhibition” value was 5.82%.
